Experimental findings from PubChem BioAssay (Tox21) are described below.

The nature of assay [1]: qHTS assay to test for compound auto fluorescence at 535 nm (green) in HEK293 cells (AID 720680).
The nature of assay [2]: qHTS assay to test for compound auto fluorescence at 460 nm (blue) in HEK293 cell free culture (AID 720681). The gist of the method: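 Test compounds were pinned into cell-free culture medium (DMEM with 10% FBS) and fluorescence was read directly at Ex/Em 405/460 nm. Signals were expressed as fluorescence equivalents of triamterene, with DMSO vehicle as control.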
In general terms: qHTS replaces the single test concentration by a dilution series.

A short description of assay [3]: qHTS assay to test for compound auto fluorescence at 535 nm (green) in HEK293 cell free culture (AID 720682). The gist of the method: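 Measurement is a direct plate read of green fluorescence (485 nm in, 535 nm out) after compound addition to serum-supplemented DMEM lacking cells, with fluorescein used to express intensities.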
Assay [4] is described as follows: qHTS assay to test for compound auto fluorescence at 590 nm (red) in HEK293 cell free culture (AID 720683). The gist of the method:
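Tox21 10K library compounds were pinned into cell-free DMEM with 10% FBS and fluorescence was read at excitation 540 nm. Activity is expressed as Rose Bengal sodium equivalency.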

The nature of assay [5]: qHTS assay to test for compound auto fluorescence at 590 nm (red) in HepG2 cell free culture (AID 720684). The gist of the method:
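Ex 540 / Em 590 nm read of compound in cell-free MEM (10% FBS). Rose Bengal sodium reference.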

A short description of assay [6]: qHTS assay to test for compound auto fluorescence at 460 nm (blue) in HepG2 cell free culture (AID 720685). The gist of the method:
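Cell-free plates of MEM plus 10% FBS received 23 nL compound or DMSO vehicle; blue-channel (405/460 nm) intensity scored against triamterene as reference fluorophore.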

Assay [7] in a line: qHTS assay to test for compound auto fluorescence at 535 nm (green) in HepG2 cell free culture (AID 720686).
Assay [8] is described as follows: qHTS assay to test for compound auto fluorescence at 460 nm (blue) in HepG2 cells (AID 720687). The gist of the method:
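Cells (2,000/well in MEM with 10% FBS) attached overnight at 37 C, then were exposed to compound or DMSO for 1 hr at 37 C, 5% CO2. Fluorescence read at Ex/Em 405/460 nm, expressed as triamterene-equivalent signal.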

The target in assay [9] is Glucocorticoid receptor (Homo sapiens) (UniProt P04150). Put plainly: qHTS assay to identify small molecule agonists of the glucocorticoid receptor (GR) signaling pathway (AID 720691; active = well fitted activation curve with a large enough effect in the signal ratio in the repeat runs, not every such curve was filed as active; the % refers to the signal ratio; note: potency is the fitted concentration of half-maximal effect). The gist of the method:
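Steps: seed GR-bla HeLa cells, incubate 4 h at 37 C/5% CO2; pin-transfer DMSO-dissolved compounds; incubate 18 h at 37 C; add LiveBLAzer B/G FRET substrate; after 2 h at room temperature, measure fluorescence.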

A short description of assay [10]: qHTS assay to identify small molecule antagonists of the glucocorticoid receptor (GR) signaling pathway - cell viability counter screen (AID 720693). Note: nearly all actives have a fitted effect of over 55% in size.
A short description of assay [11]: qHTS assay for identifying genotoxic compounds that show differential cytotoxicity against isogenic chicken DT40 cell lines with known DNA damage response pathways - Rev3 mutant cell line (AID 743014). Note: nearly all actives have a fitted effect of over 55% in size. Note: potency is the fitted concentration of half-maximal effect.
Assay [12] is described as follows: qHTS assay for identifying genotoxic compounds that show differential cytotoxicity against isogenic chicken DT40 cell lines with known DNA damage response pathways - Rad54/Ku70 mutant cell line (AID 743015). Note: nearly all actives have a fitted effect of over 60% in size. Note: potency is the fitted concentration of half-maximal effect.
A short description of assay [13]: qHTS assay to identify small molecule antagonists of the androgen receptor (AR) signaling pathway - cell viability counter screen (AID 743033; note: nearly all actives have a fitted effect of over 45% in size; note: potency is the fitted concentration of half-maximal effect).
Assay [14] deals with Androgen receptor (Homo sapiens) (UniProt P10275). Briefly: qHTS assay to identify small molecule antagonists of the androgen receptor (AR) signaling pathway (AID 743035; active = well fitted inhibition curve with a large enough effect in the signal ratio in the repeat runs, not every such curve was filed as active; the % refers to the signal ratio). The gist of the method: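 Steps: seed AR-UAS-bla GripTite HEK293 cells, incubate 4 h at 37C; pin in test compound, then add agonist R1881; incubate 16 h at 37C; add LiveBLAzer B/G FRET substrate, 2 h at room temperature; read fluorescence.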
Chain of Androgen receptor (Homo sapiens) (P10275 whole entry, looked up): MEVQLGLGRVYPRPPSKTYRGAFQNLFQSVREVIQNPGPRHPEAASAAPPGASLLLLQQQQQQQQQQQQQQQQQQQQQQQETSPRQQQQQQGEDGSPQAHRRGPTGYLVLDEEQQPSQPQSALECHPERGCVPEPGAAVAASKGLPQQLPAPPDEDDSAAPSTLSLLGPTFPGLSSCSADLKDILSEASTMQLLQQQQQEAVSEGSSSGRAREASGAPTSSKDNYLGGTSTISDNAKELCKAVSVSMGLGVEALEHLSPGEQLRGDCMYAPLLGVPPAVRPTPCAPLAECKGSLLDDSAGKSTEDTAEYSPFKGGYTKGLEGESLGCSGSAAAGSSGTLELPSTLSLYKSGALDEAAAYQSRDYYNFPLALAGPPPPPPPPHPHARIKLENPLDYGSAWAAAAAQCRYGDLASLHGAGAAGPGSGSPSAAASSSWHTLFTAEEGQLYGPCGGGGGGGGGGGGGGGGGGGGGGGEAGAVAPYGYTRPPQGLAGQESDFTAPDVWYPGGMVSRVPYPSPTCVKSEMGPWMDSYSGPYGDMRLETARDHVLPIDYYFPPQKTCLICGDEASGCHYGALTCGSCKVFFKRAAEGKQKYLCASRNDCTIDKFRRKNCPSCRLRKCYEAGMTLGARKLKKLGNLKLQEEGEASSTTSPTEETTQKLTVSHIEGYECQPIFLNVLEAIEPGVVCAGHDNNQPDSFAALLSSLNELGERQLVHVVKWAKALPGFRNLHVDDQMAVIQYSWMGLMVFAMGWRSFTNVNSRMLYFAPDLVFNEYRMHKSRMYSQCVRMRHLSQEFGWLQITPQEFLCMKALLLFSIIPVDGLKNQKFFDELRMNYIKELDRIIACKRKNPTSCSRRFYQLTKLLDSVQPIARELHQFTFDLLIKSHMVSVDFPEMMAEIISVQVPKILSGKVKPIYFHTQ

Assay [15] shares this target. Put plainly: qHTS assay to identify small molecule agonists of the androgen receptor (AR) signaling pathway (AID 743036; active = well fitted activation curve with a large enough effect in the signal ratio in the repeat runs, with a control signal flat, not every such curve was filed as active; the % refers to the signal ratio). The gist of the method: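 Beta-lactamase under UAS control, stably integrated in HEK293 GripTite cells, reports receptor activation. After 16 h compound treatment, cells received FRET substrate for 2 h at room temperature before fluorescence reading.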

For assay [16] the target is unchanged. Briefly: qHTS assay to identify small molecule agonists of the androgen receptor (AR) signaling pathway using the MDA cell line (AID 743040; note: nearly all actives have a fitted effect of over 20% in size). The gist of the method:
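Cell-based luciferase reporter: MDA-kb2, MMTV promoter (AR + GR response elements). 16 h compound exposure at 37C; ONE-Glo, 30 min RT, luminescence.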

Assay [17] in a line: qHTS assay to identify small molecule antagonists of the androgen receptor (AR) signaling pathway using the MDA cell line - cell viability counter screen (AID 743041; note: nearly all actives have a fitted effect of over 45% in size; note: potency is the fitted concentration of half-maximal effect). The gist of the method: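 In this qHTS counter assay, fluorescence intensity after CellTiter-Fluor addition indicated viability of MDA-kb2 AR-luc cells given compounds and R1881 for 16 h at 37C.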
The target in assay [18] is Androgen receptor (Homo sapiens) (UniProt P10275). Briefly: qHTS assay to identify small molecule antagonists of the androgen receptor (AR) signaling pathway using the MDA cell line (AID 743042; note: nearly all actives have a fitted effect of over 55% in size). The gist of the method:
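MDA-kb2 cells (human breast carcinoma, stably carrying an MMTV-luciferase reporter responsive to AR and GR) were plated at 3,000 cells/well and preincubated 5 hr at 37C, then given compound plus R1881 agonist for 16 h. ONE-Glo luminescence was read.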

Assay [19] in a line: qHTS assay for identifying genotoxic compounds that show differential cytotoxicity against isogenic chicken DT40 cell lines with known DNA damage response pathways - wild type cell line (AID 743012). Note: nearly all actives have a fitted effect of over 60% in size. Note: potency is the fitted concentration of half-maximal effect. The gist of the method: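 Cytotoxicity in repair-proficient parental chicken DT40 cells serves as the comparator for Rad54/Ku70- and Rev3-deficient lines. Cells were exposed to compounds for 40 h at 37 C/5% CO2, and ATP-based luminescence (CellTiter-Glo) measured viability.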

Unmarked numbers belong to inactive results. Results filed as inconclusive are left out. The source made the active and inactive calls. Unless noted, calls come from the whole dose curve; as a rule, active = well fitted curve in the direction sought with a large enough effect in the repeat runs; inconclusive = weak or mixed curves; inactive = no such curve, though single readings can be large; an effect the other way counts as inactive or inconclusive.
% is set by controls: 0 for no effect and ±100 for the full control effect.

Chain of Glucocorticoid receptor (Homo sapiens) (P04150 whole entry, looked up): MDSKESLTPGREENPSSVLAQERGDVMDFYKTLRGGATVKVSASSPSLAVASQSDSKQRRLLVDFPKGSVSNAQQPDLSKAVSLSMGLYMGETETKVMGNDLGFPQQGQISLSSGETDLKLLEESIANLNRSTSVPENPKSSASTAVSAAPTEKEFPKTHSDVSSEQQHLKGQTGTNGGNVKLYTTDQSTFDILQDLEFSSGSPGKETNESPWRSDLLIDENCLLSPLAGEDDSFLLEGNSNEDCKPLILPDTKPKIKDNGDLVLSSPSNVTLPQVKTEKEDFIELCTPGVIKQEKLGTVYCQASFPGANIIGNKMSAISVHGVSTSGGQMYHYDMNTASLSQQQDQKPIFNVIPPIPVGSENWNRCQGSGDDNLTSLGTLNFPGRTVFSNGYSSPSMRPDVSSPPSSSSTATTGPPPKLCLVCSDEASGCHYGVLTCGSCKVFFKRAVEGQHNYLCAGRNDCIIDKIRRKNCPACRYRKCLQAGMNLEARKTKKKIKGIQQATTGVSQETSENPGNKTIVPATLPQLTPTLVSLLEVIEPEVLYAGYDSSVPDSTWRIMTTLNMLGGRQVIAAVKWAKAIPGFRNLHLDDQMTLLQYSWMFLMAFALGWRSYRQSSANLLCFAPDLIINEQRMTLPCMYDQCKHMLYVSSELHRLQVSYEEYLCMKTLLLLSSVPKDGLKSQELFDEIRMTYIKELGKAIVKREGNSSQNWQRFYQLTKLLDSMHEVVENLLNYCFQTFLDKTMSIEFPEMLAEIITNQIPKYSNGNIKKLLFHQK

With `O=C(Oc1ccccc1)c1ccc2ccccc2c1O`, the compound was called inactive in [1], in [3], in assay [4], in assay [5], in [7] and in [15]. Besides, the Potency entry in assay [2], in assay [6], in [8], in assay [9], in [10] and in assay [13] was “inactive” each time. Further, the Potency result in [14], in assay [16], in [17] and in assay [18] was “inactive” in each case. The Potency in assay [11] is 54.5 µM (active); in assay [12] it was 48.6 µM (active).
Take `Nc1cccc2c(N)cccc12`: the outcome in [1], in assay [3], in assay [4], in [5] and in assay [7] was inactive. Besides, the Potency entry in assay [2], in [6], in assay [8], in assay [9], in [10] and in [13] was “inactive” in each case. Moreover, the Potency result in assay [16] is “inactive”. The Potency in assay [19] was 54.5 µM (active); in assay [11] it was 47.2 µM (active); in assay [12], 41.6 µM (active).
Regarding `CCC(CO)(CO)[N+](=O)[O-]`, the result in assay [1], in [3], in [4], in assay [5] and in [7] was inactive. In addition, the Potency entry in [2], in assay [6], in [8], in [9], in [10] and in assay [19] was “inactive” in each case. For the same compound, the Potency result in assay [12] and in assay [17] was “inactive” in each case.
Turning to `Nc1nc2ccc(OC(F)(F)F)cc2s1`, the compound was called inactive in assay [1], in [3], in [4], in [5] and in [7]. Besides, the Potency entry in assay [2], in assay [6], in [8], in assay [9], in assay [10] and in assay [17] was “inactive” in each case.
For the compound `CCCCC[C@H](O)/C=C/[C@H]1[C@H](O)CC(=O)[C@@H]1C/C=C\CCCC(=O)O`, the call in assay [1], in [3], in assay [4], in assay [5] and in assay [7] was inactive. The Potency entry in [2], in assay [6], in assay [8], in assay [9], in [10] and in assay [19] was “inactive” each time. In addition, the Potency entry in [11], in assay [13], in assay [16] and in [17] was “inactive” each time.
In the case of `CC(C)C1CCC(C(=O)N[C@H](Cc2ccccc2)C(=O)O)CC1` (some centres not stated), the compound was classed as inactive in assay [1], in assay [3], in assay [4], in assay [5] and in assay [7]. For the same compound, the Potency entry in [2], in [6], in [8], in assay [9], in [10] and in assay [19] was “inactive” each time. Besides, in [13], the Potency result was “inactive”.
Take `CCN(CC)C(=O)N1CCN(C)CC1`: in assay [1], the fluorescence, % of fluorescein is -0.0466% [at 18.6 µM]. The fluorescence, % of fluorescent control in assay [2] is 0.0671% [at 18.6 µM]; in assay [4] it was 0.461% [at 18.6 µM]; in assay [6], -0.0488% [at 18.6 µM]; in [8], 0.0195% [at 18.6 µM]. Further, the activity change in assay [3] was -0.0353% [at 18.6 µM]. Moreover, the fluorescence, % of Rose Bengal in assay [5] was 0.0189% [at 18.6 µM]. For the same compound, in [7], the fluorescence, % of fluorescein control was -0.0623% [at 18.6 µM]. Besides, the Potency in assay [9] is 10.2 µM (active). For the same compound, the Potency result in assay [10], in [19], in [11], in assay [12] and in assay [17] was “inactive” each time.
For the compound `CCCCCCC(CO)CCCC` (configuration not stated), the call in assay [1], in assay [3], in assay [4], in [5] and in [7] was inactive. For the same compound, the Potency result in assay [2], in assay [6], in assay [8], in assay [9], in assay [10] and in assay [19] was “inactive” each time.
In the case of `Cc1cc(CCC(=O)OCCOCCOCCOC(=O)CCc2cc(C)c(O)c(C(C)(C)C)c2)cc(C(C)(C)C)c1O`, the compound was called inactive in assay [1], in assay [3], in assay [4], in assay [5] and in [7]. Also, the Potency entry in [2], in assay [6], in assay [8], in assay [9], in assay [10] and in [17] was “inactive” throughout. In addition, the Potency is 26.6 µM (active) in assay [19] and 23.7 µM (active) in [12].
As to `C=CCOC(=O)COCCC(C)C`, the call in assay [1], in assay [3], in assay [4], in assay [5] and in assay [7] was inactive. For the same compound, the Potency result in [2], in [6], in [8], in assay [9], in assay [10] and in assay [19] was “inactive” each time. Moreover, the Potency result in [11], in assay [13] and in assay [17] was “inactive” each time.
For the compound `CC(=O)Oc1cccc(O)c1`, the result in assay [1], in [3], in [4], in assay [5] and in [7] was inactive. Also, the Potency result in [2], in assay [6], in assay [8], in assay [9], in [19] and in assay [12] was “inactive” throughout.
For `Cc1c(C2(c3cc(Br)c(O)c(Br)c3C)OS(=O)(=O)c3ccccc32)cc(Br)c(O)c1Br`, the compound was classed as inactive in assay [1], in [3], in assay [4], in [5] and in [7]. Also, the Potency result in assay [2], in [6], in assay [8] and in assay [9] was “inactive” throughout. Also, the Potency in [19] is 18.8 µM (active); in assay [11], 18.8 µM (active); in [12], 18.8 µM (active); in assay [13] it was 16.9 µM (active); in assay [17], 23.6 µM (active).
On to `CSSc1ccoc1C`, for which the compound was classed as inactive in [1], in assay [3], in assay [4], in assay [5] and in assay [7]. The Potency result in [2], in assay [6], in assay [8], in assay [9], in [10] and in assay [17] was “inactive” in each case. Moreover, the Potency in assay [19] and in assay [12] was 19.2 µM (active) throughout.
In the case of `SCCc1cnccn1`, the call in assay [1], in assay [3], in assay [4], in assay [5] and in assay [7] was inactive. The Potency entry in assay [2], in assay [6], in [8], in assay [9], in [10] and in assay [19] was “inactive” each time. For the same compound, the Potency result in assay [11], in assay [12] and in assay [13] was “inactive” each time.
Regarding `CC(C)(O)CCc1ccccc1`, the call in [1], in assay [3], in [4], in assay [5] and in assay [7] was inactive. For the same compound, the Potency result in [2], in [6], in assay [8], in assay [9], in assay [10] and in assay [19] was “inactive” each time. The Potency entry in assay [11], in assay [12] and in [17] was “inactive” in each case.
